Hits are enriched below; roughly 8.5% of the tested compounds scored in any of these assays.
Coupling enz – inhibits coupling enzyme system, counter-screen for aldolase hits. coupling enzyme system counterscreen, AmpLite Red fluorescence. activity change, negative = inhibition, % at 58.2 µM, hits read low. 290,000 compounds, 0.67% hits. AID 2472; in the data active = activity change below about -30%
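First, compound is pin-transferred into glyceraldehyde-3-phosphate coupling-enzyme reagent at 57.5 uM final and held 10 min at RT. Next, substrate, coupling system and AmpLite Red are added. After 20 min RT, fluorescence (525/598 nm) is read.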
ALDH1A1 inh – blocks purified human ALDH1A1 activity; Purified ALDH1A1, NADH fluorescence, propionaldehyde substrate; Potency, µM (top dose mostly 75.3 µM), without a hit: at the top dose activity, negative = inhibition, hits mostly inhibitors; 220,000 compounds, 7.3% hits; AID 1030; active = well fitted inhibition curve with a large enough effect, not every such curve was filed as active; inconclusive = small, poorly fitted or top-dose-only effect, or another doubt; inactive = no such curve, though single readings can be large or run the other way;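 note: potency is the fitted concentration of half-maximal effect; plate controls were no enzyme wells and a reference inhibitor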
Target sequence (P00352 whole entry, looked up): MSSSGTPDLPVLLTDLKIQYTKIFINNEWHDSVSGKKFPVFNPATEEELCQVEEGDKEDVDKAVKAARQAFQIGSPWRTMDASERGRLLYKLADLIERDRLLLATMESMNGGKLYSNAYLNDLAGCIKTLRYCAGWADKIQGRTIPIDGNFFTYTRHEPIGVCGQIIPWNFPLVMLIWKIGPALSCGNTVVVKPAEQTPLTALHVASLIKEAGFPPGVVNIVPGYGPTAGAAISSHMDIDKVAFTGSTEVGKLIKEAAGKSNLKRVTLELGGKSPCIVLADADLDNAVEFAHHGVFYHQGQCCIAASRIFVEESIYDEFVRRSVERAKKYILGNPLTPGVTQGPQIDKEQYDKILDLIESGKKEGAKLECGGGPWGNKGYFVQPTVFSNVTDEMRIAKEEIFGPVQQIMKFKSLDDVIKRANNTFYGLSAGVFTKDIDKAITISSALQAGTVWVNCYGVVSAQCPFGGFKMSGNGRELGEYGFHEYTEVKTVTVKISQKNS
KDM4E inh – JMJD2E (human) inhibition; B2RXH2; 230,000 compounds, 1.6% hits; JMJD2E catalytic domain, FDH-coupled NADH fluorescence (FDH is formaldehyde dehydrogenase); AID 2147; Potency, µM (titrated, usually from 57.1 µM), without a hit: top-dose activity change, negative = inhibition, actives largely listed as inhibitors; active = well fitted inhibition curve with a large enough effect, not every such curve was filed as active; inconclusive = small, poorly fitted or top-dose-only effect, or another doubt; inactive = no such curve, though single readings can be large or run the other way;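 note: potency is the fitted concentration of half-maximal effect; 0% = wells with enzyme and -100% = buffer wells without enzyme; nearly all actives have a fitted effect of over 50% in size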
Sfp inh – Sfp phosphopantetheinyl transferase inhibition; Biochemical Sfp PPTase activity, qHTS; Potency, µM, for inactives: largest response in the series, negative = inhibition, hits mostly inhibitors; 310,000 compounds, 3.5% hits; AID 1490;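 note: the enzyme is Sfp with the accession as filed and its product quenches rhodamine fluorescence; potency is the fitted concentration of half-maximal effect; 0% = enzyme reaction without inhibitor and -100% = no enzyme wells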
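Reaction rates are the 30-min fluorescence difference (ex 525, em 598 nm) in wells containing 15 nM Sfp, 5 uM rhodamine-CoA and 12.5 uM BHQ-2-YbbR at pH 7.6 with 10 mM MgCl2.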
NPSR antag – antagonists of human neuropeptide S receptor cAMP signaling | CHO-NPSR cells, cAMP TR-FRET, antagonist mode | Potency, µM (series often up to 38.3 µM), for the others: top-dose activity change, negative = inhibition, most hits filed as inhibitors | 220,000 compounds, 1% hits; note: potency is the fitted concentration of half-maximal effect; nearly all actives have a fitted effect of over 50% in size
GoLoco inh red – RGS12 GoLoco-Gai1 interaction inhibition | Potency, µM (highest dose often 61.6 µM), for inactives: at the highest dose activity, negative = inhibition, hits mostly inhibitors | AID 880 | Gai1:RGS12 GoLoco peptide FP, rhodamine, 10 min | 230,000 compounds, 0.44% hits; active = well fitted inhibition curve with a large enough effect, not every such curve was filed as active; inactive = no such curve, though single readings can be large or run the other way; note: potency is the fitted concentration of half-maximal effect; nearly all actives have a fitted effect of over 30% in size
* = called active by the depositor; ! = a repeat was not active; [ ] = dose if it differs, or a comment. Unless noted, calls come from the whole dose curve; as a rule, active = well fitted curve in the direction sought with a large enough effect; inconclusive = small, poorly fitted or top-dose-only effect, or another doubt; inactive = no such curve, though single readings can be large; an effect the other way counts as inactive or inconclusive. Unless noted, % is set by controls: 0 for no effect and ±100 for the full control effect.

Screening Cc1cc([N+](=O)[O-])c2[nH]c(C(=O)N/N=C/c3ccccc3C(=O)O)c(-c3ccccc3)c2c1 returned Coupling enz 4, ALDH1A1 inh 1.4µM*, KDM4E inh -3%, Sfp inh inconclusive, NPSR antag -21%[46.1 µM] and GoLoco inh red 7%.
Screening O=C(NCC1CCCO1)c1ccc(N2C(=O)C3CCCCC3C2=O)cc1 (configuration not stated) returned Coupling enz 0 and Sfp inh 9%.
CC1(C)Cc2c(sc3nc[nH]c(=O)c23)CO1 was read as Coupling enz 0, ALDH1A1 inh 6%, KDM4E inh -2%, Sfp inh 14%, NPSR antag 1% and GoLoco inh red -6%.
`COc1cc(NC(=S)NC(=O)c2cc(C)cc(C)c2)ccc1NC(=O)c1cccs1` gave Coupling enz -2, ALDH1A1 inh 14µM*, KDM4E inh -5%, Sfp inh 2%, NPSR antag -5%[46.1 µM] and GoLoco inh red 11%.
`C=CCn1cnc2scc(-c3ccc(C)cc3)c2c1=O` gave Coupling enz 2, ALDH1A1 inh 7%, KDM4E inh 3%, Sfp inh 12%, NPSR antag 27%[46.1 µM] and GoLoco inh red 10%.
For COCCN=C1NN=C(c2ccc(NC(C)=O)cc2)CS1 the results were Coupling enz 0, ALDH1A1 inh inconclusive, KDM4E inh inconclusive, Sfp inh 40µM*, NPSR antag 7% and GoLoco inh red -10%.
For CCOC(=O)C1CCCN(c2ccc(NC(=O)c3snc4c(=O)[nH]c(C)nc34)cc2)C1 (configuration not stated) the results were Coupling enz -1, ALDH1A1 inh -15%, KDM4E inh -12%, Sfp inh 12%, NPSR antag -1%[46.1 µM] and GoLoco inh red 15%.
CCCCn1c(=O)c(CC(C)=O)nc2ccccc21 was read as Coupling enz 0, ALDH1A1 inh -6%, KDM4E inh inconclusive, Sfp inh -1%, NPSR antag -8% and GoLoco inh red 18%.
Screening Fc1ccc(-n2c(Cc3ccccc3)nnc2SCc2nc(-c3cccs3)no2)cc1 returned Coupling enz 3, ALDH1A1 inh 14µM*, KDM4E inh -9%, Sfp inh 7%, NPSR antag inconclusive and GoLoco inh red 63%.
Screening Cn1c(N2CCN(C(=O)NCc3ccccc3)CC2)nc2ccccc21 returned Coupling enz 5, ALDH1A1 inh 4µM*, KDM4E inh 3%, Sfp inh 14%, NPSR antag -12%[46.1 µM] and GoLoco inh red -3%.
CCN(CC)C(=O)COc1ccc(-c2nnc(Nc3ccc(OC)c(C(=O)NC)c3)c3ccccc23)cc1 was read as Coupling enz 1, ALDH1A1 inh 25µM*, KDM4E inh -9%, Sfp inh -10%, NPSR antag 44% and GoLoco inh red 13%.
For c1ccc(-c2nnc(-c3ccccc3)nn2)cc1 the results were Coupling enz 0, KDM4E inh 8%, Sfp inh 4%, NPSR antag 0% and GoLoco inh red 10%.
`COc1ccc2nc(C)cc(N/N=C/c3ccc(F)cc3)c2c1` gave Coupling enz -1 and Sfp inh 45µM*.
For CN1CCN(c2ncc3nc(CCc4ccccc4)c(=O)n(Cc4ccc(F)cc4)c3n2)CC1 the results were Coupling enz 5, ALDH1A1 inh inconclusive, Sfp inh -14% and GoLoco inh red 6%.
CNC(=S)N1N=C(c2ccc(Br)cc2)CC1c1ccc(OC)cc1 (configuration not stated) was read as Coupling enz 0, ALDH1A1 inh 7.1µM*, KDM4E inh inconclusive, Sfp inh 45µM*, NPSR antag -27% and GoLoco inh red 8%.
For CC(=O)c1cccc(N(C(=O)CNC(=O)c2ccco2)C(C(=O)NC2CCCC2)c2ccco2)c1 (configuration not stated) the results were Coupling enz 1 and Sfp inh 12%.
`CNC(=O)c1cc(S(=O)(=O)Nc2ccc3c(c2)OCO3)ccc1C` gave Coupling enz -1 and Sfp inh -4%.
For CN(C)c1ccc(C=Nc2ccccc2C(N)=O)cc1 the results were Coupling enz -1, ALDH1A1 inh inconclusive, KDM4E inh inconclusive, Sfp inh 6%, NPSR antag -13%[46.1 µM] and GoLoco inh red 1%.
Cc1ccc(-n2nc(C)c(Sc3ccccc3[N+](=O)[O-])c2N)cc1 was read as Coupling enz 0, ALDH1A1 inh 10µM*, KDM4E inh -6%, Sfp inh -20%, NPSR antag -21% and GoLoco inh red 0%.
Screening O=C1c2ccccc2C(=O)N1CSc1nnc(Nc2ccccc2F)s1 returned Coupling enz 2, ALDH1A1 inh 7.1µM*, KDM4E inh -3%, Sfp inh 5%, NPSR antag -14%[46.1 µM] and GoLoco inh red 8%.
For COc1cc(/C=C(\NC(C)=O)C(=O)Nc2ccccc2C)ccc1OC(C)=O the results were Coupling enz 1, ALDH1A1 inh 28µM*, KDM4E inh 6%, Sfp inh 13%, NPSR antag 16% and GoLoco inh red -3%.
`CCC(CC)C(=O)Nc1cccc(/C(C)=N/NC(=O)c2ccccc2Cl)c1` gave Coupling enz 0, ALDH1A1 inh 13µM*, KDM4E inh 35%, Sfp inh 3%, NPSR antag -11%[46.1 µM] and GoLoco inh red 39%.
For CCN(CC)CCCNC(=S)N1CCN(c2nc3ccccc3n2CC)CC1 the results were Coupling enz 3 and Sfp inh -4%.
Screening O=C(Nc1ccc(Cl)c(Cl)c1)Nc1ccc(N2CCCC2)c(S(=O)(=O)Nc2ccccc2Cl)c1 returned Coupling enz 0, ALDH1A1 inh 7%, KDM4E inh inconclusive, Sfp inh 21%, NPSR antag -58% and GoLoco inh red 3%.
For COCCCn1c(Cc2csc(Nc3cccc(Cl)c3)n2)nnc1SCC(=O)OC the results were Coupling enz -7, ALDH1A1 inh -13%, KDM4E inh -5%, Sfp inh 25µM*, NPSR antag -14%[46.1 µM] and GoLoco inh red 9%.
Screening Cc1ccccc1NC(=O)Nc1cccs1 returned Coupling enz 0, ALDH1A1 inh inconclusive, KDM4E inh -1%, Sfp inh 22µM*, NPSR antag -12%[46.1 µM] and GoLoco inh red 18%.
O=C(Nc1ccc(NC(=O)c2cccc([N+](=O)[O-])c2)cc1)c1cccc([N+](=O)[O-])c1 was read as Coupling enz 2 and Sfp inh 10%.

Screening data (PubChem BioAssay)
